C diff HTS = C. difficile growth inhibitors, primary screen, HTS. Clostridium difficile clinical isolate growth, OD600, 24 h; stronger effect = lower value. growth activity, negative = inhibition, % at 16 µg/mL (by protocol). 86,000 compounds, 0.25% hits;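 active = mean growth activity at or below -80% and every replicate also at or below -80%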;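 also: 0% = DMSO wells and -100% = levofloxacin 16 µg/mL wells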
* = called active by the depositor; ! = a repeat was not active. The full list was thinned out, with hits kept by preference.

SMILES | C diff HTS
Cc1noc(C)c1NC(=O)Nc1ccc2c(c1)CC(=O)N([C@H](C)CO)C[C@@H](C)[C@@H](CN(C)S(C)(=O)=O)O2 | -4
COc1cccc(CN2[C@@H]3CNC[C@H]2[C@H]3c2ccc(-c3ccccc3OC)cc2)c1 | -8
COc1ccc(NC(=O)N(C)C[C@H]2OCCCC[C@H](C)Oc3ccc(NS(=O)(=O)c4ccccc4)cc3C(=O)N([C@H](C)CO)C[C@@H]2C)cc1 | -1
COc1ccccc1CN1CC[C@H]2[C@H](CO)Nc3ccc(-c4cccc(F)c4)cc3[C@H]21 | -2
CO[C@H]1CN(C)C(=O)c2ccc(NC(=O)Nc3cc(Cl)cc(Cl)c3)cc2OC[C@H](C)NC[C@@H]1C | 71
CCCC(O)C#Cc1cnc2c(c1)C(=O)N([C@H](C)CO)C[C@H](C)[C@H](CN(C)S(C)(=O)=O)O2 (stereo partly drawn) | 0
CCCNC(=O)C[C@@H]1CC[C@@H]2[C@H](COC[C@H](O)CN2C(=O)Nc2ccc(Cl)c(Cl)c2)O1 | -102*!
C[C@@H]1CN([C@@H](C)CO)C(=O)c2ccccc2-c2ccccc2CO[C@H]1CN(C)C(=O)N[C@H](C)c1ccccc1 | -1
COc1ccc(C#Cc2ccc([C@H]3[C@@H](CO)N4CCCCN(Cc5ccccc5F)C[C@H]34)cc2)cc1 | -100*
Cc1cccc(S(=O)(=O)N[C@H]2CC[C@@H](CCNC(=O)CCN3CCCCC3)O[C@@H]2CO)c1 | 0
COc1ccc(C#Cc2ccc3c(c2)O[C@H](CN(C)C(C)=O)[C@@H](C)CN([C@@H](C)CO)S3(=O)=O)cc1 | -14
C[C@@H]1CCCCO[C@@H](CN(C)CC2CCCCC2)[C@@H](C)CN([C@@H](C)CO)C(=O)c2cc(NC(=O)Nc3ccc(C(F)(F)F)cc3)ccc2O1 | -58
COc1cccc(CN2C[C@@H]3N[C@H](C2)C3c2ccc(-c3ccncc3)cc2)c1 (stereo partly drawn) | -3
C[C@H]1CN([C@@H](C)CO)C(=O)c2cccc(NC(=O)Nc3ccc(F)cc3)c2O[C@@H]1CN(C)Cc1ccc(-c2ccccc2)cc1 | -4
Cc1ccccc1-c1ccc(C2[C@@H]3CN(S(=O)(=O)Cc4ccccc4)C[C@H]2N3)cc1 (stereo partly drawn) | 52
C[C@@H]1CN([C@@H](C)CO)C(=O)c2cccc(NC(=O)C3CC3)c2O[C@@H]1CN(C)S(=O)(=O)c1ccc(Cl)cc1 | -1
C[C@H]1CN([C@@H](C)CO)C(=O)c2cccc(NC(=O)Nc3ccc(C(F)(F)F)cc3)c2O[C@H]1CN(C)Cc1ccc(Oc2ccccc2)cc1 | 81
OC[C@@H]1Nc2ccc(-c3ccccc3)cc2[C@@H]2[C@H]1CCN2Cc1ccccc1F | -7
C[C@H](CO)N1C[C@H](C)[C@H](CN(C)C(=O)Cc2ccccc2)Oc2ncc(-c3ccccc3)cc2C1=O | -1
O=C(C[C@H]1CC[C@H]2[C@@H](COC[C@@H](O)CN2C(=O)Nc2ccc(F)cc2)O1)NC1CCC1 | 13
Cc1cccc(S(=O)(=O)N2C[C@@H]3N[C@H](C2)C3c2ccc(-c3cccnc3)cc2)c1 (stereo partly drawn) | -15
O=C(Nc1ccccc1F)N1CCCCN2[C@H](C1)[C@H](c1ccc(/C=C/c3ccccc3)cc1)[C@@H]2CO | 41
O=C(C[C@H]1CC[C@@H]2[C@H](COC[C@H](O)CN2C(=O)Nc2ccc(F)cc2)O1)NCC1CC1 | 33
COc1ccc(CN(C)C[C@H]2OCCCC[C@H](C)Oc3ccc(NC(=O)Nc4cccc5ccccc45)cc3C(=O)N([C@@H](C)CO)C[C@H]2C)cc1 | 0
O=C(Nc1ccccc1F)N1C[C@@H]2N[C@H](C1)C2c1ccc(-c2cccc(F)c2)cc1 (stereo partly drawn) | 79
SMILES | C diff HTS
COC(=O)C[C@@H]1CC[C@H]2[C@H](COc3ccc(NS(=O)(=O)c4cccc(F)c4)cc3C(=O)N2C)O1 | 2
C[C@H]1CCCCO[C@H](CN(C)S(=O)(=O)c2cn(C)cn2)[C@@H](C)CN([C@@H](C)CO)C(=O)c2cc(NC(=O)CCCN(C)C)ccc2O1 | -81*
C[C@@H]1CN([C@H](C)CO)C(=O)c2cccc(NC(=O)Nc3ccc(C(F)(F)F)cc3)c2O[C@@H]1CN(C)Cc1ccc(Oc2ccccc2)cc1 | -25
CCC(=O)N(C)C[C@@H]1Oc2ncc(-c3ccc(C(=O)N(C)C)cc3)cc2C(=O)N([C@@H](C)CO)C[C@H]1C | -2
OC[C@H]1Nc2ccc(-c3ccccc3)cc2[C@@H]2[C@H]1CCN2Cc1ccccc1F | -101*
N#C[C@@H]1[C@H](c2ccccc2-c2cccc(F)c2)[C@H](CO)N1C(=O)C1CC1 | -1
C[C@@H]1CN([C@@H](C)CO)C(=O)c2cccc(NC(=O)Nc3ccccc3)c2O[C@@H]1CN(C)Cc1ccc(-c2ccccc2)cc1 | -102*
C[C@H]1CN([C@@H](C)CO)C(=O)c2cc(C#CCc3ccccc3)cnc2O[C@@H]1CN(C)Cc1cccc(C(=O)O)c1 | -9
O=C(C[C@H]1CC[C@H]2[C@@H](COC[C@H](O)CN2C(=O)Nc2ccc(C(F)(F)F)cc2)O1)NCC1CCCCC1 | -42
C[C@@H]1CCCCO[C@H](CN(C)S(=O)(=O)c2cccs2)[C@H](C)CN([C@@H](C)CO)C(=O)c2cc(N(C)C)ccc2O1 | -4
C[C@H]1CN([C@@H](C)CO)C(=O)c2cc(C#CCC3CCCC3)cnc2O[C@H]1CN(C)C(=O)c1cnccn1 | 0
CO[C@H]1CN(C)C(=O)c2ccc(NC(=O)Nc3ccccc3Cl)cc2OC[C@H](C)NC[C@@H]1C | 14
O=C(C[C@@H]1C=C[C@H](NC(=O)CN2CCOCC2)[C@H](CO)O1)NC1CCCCC1 | 1
COc1ccc(-c2ccc(C3[C@@H]4CN(Cc5ccccn5)C[C@H]3N4)cc2)cc1 (stereo partly drawn) | -12
O=C(NC[C@@H]1N[C@@H](CO)[C@H]1c1ccc(C2=CCCCC2)cc1)c1cccc(F)c1 | -81*
O=C(C[C@H]1CC[C@@H]2[C@H](COC[C@@H](O)CN2C(=O)Nc2ccc(Cl)c(Cl)c2)O1)NC1CCC1 | 48
CO[C@@H]1CN(C)C(=O)c2ccc(NC(=O)Nc3cc(Cl)cc(Cl)c3)cc2OC[C@H](C)NC[C@@H]1C | -100*
COc1ccc(CN(C)C[C@@H]2OCCCC[C@@H](C)Oc3ccc(NC(=O)Nc4cccc5ccccc45)cc3C(=O)N([C@H](C)CO)C[C@H]2C)cc1 | 25
COc1ccc2c3c([nH]c2c1)[C@@H](CO)N(C(=O)Nc1ccc(F)cc1)CC31CN(S(=O)(=O)c2cccc(F)c2)C1 | -3
CCCN(C)C[C@@H]1Oc2ncc(C#Cc3ccc(F)cc3)cc2C(=O)N([C@H](C)CO)C[C@@H]1C | 34
Cc1ccc(S(=O)(=O)Nc2cccc3c2O[C@H](CN(C)S(=O)(=O)c2ccc(C)cc2)[C@@H](C)CN([C@@H](C)CO)C3=O)cc1 | -2
CCCN(C)C[C@@H]1Oc2ncc(-c3ccc(OC)cc3)cc2C(=O)N([C@H](C)CO)C[C@@H]1C | -2
O=C(C[C@@H]1CC[C@@H]2[C@H](COC[C@H](O)CN2C(=O)Nc2ccc(Cl)cc2)O1)NCC1CC1 | 12

Assay outcomes: PubChem, Broad Institute
